From PubChem BioAssay (EPA / NIEHS)
Calls of active or inactive are those of the source. How the source made its calls: active means hit-call score of the fitted dose curve at least 0.9, where 1 is the maximum; inactive means score below 0.9.

Columns and labels:
[1] = ATG_CRE_CIS: Attagene CIS-FACTORIAL HepG2 Assay for human cAMP Responsive Element (CRE) binding protein 3 (AID 2282926); conditions: HepG2 CRE cis-reporter, Attagene multiplexed mRNA; actives raise or lower the signal
Procedure, shortened: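 HepG2 cells transiently transfected with cis-element-driven multiple reporter transcription units; CRE reporter mRNA measured 24 h after dosing by RT-PCR, 6-FAM labelling, HpaI digestion and capillary electrophoresis. Bidirectional fit versus DMSO baseline.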

[2] = biological target: CCAAT/enhancer-binding protein beta (Homo sapiens) (UniProt P17676); assay: ATG_C_EBP_CIS: Attagene CIS-FACTORIAL HepG2 Assay for human CCAAT/Enhancer Binding Protein (C/EBP) beta (AID 2282927); conditions: HepG2 Attagene cis-factorial transcription factor reporter; actives raise or lower the signal
Procedure, shortened: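 Chemical-treated HepG2 cells (24 h) bearing cis-regulated reporter constructs were processed for total RNA, then reverse transcription, PCR amplification, fluorescent primer extension and fragment analysis; gain- and loss-of-signal were fitted against DMSO.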

[3] = ATG_DR4_LXR_CIS: Attagene CIS-FACTORIAL HepG2 Assay for human Liver X Receptor (LXR), DR4 submotif (AID 2282929); conditions: HepG2 Attagene DR4 cis-reporter, mRNA transcription; actives raise or lower the signal
Procedure, shortened: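 Fluorescence intensity of labelled reporter cDNA fragments, separated by capillary electrophoresis, gives the signal. HepG2 cells bearing cis-regulated reporter constructs were treated 24 h; activity fitted bidirectionally relative to DMSO negative control.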

[4] = biological target: Aryl hydrocarbon receptor (Homo sapiens) (UniProt P35869); assay: ATG_Ahr_CIS: Attagene CIS-FACTORIAL HepG2 Assay for human Aryl Hydrocarbon Receptor (Ahr) (AID 2282930); conditions: HepG2 AhR cis-factorial reporter transcription; actives raise or lower the signal
Procedure, shortened: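 Following 24 h of chemical dosing, transfected HepG2 liver cells with cis-driven reporter units were lysed for RNA; reporter mRNA was quantified via RT-PCR and capillary electrophoresis, and responses fitted bidirectionally from DMSO.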

[5] = ATG_AP_1_CIS: Attagene CIS-FACTORIAL HepG2 Assay for human Activator Protein 1 (AP-1) (AID 2282931); conditions: HepG2 Attagene cis-factorial AP-1 reporter mRNA; actives raise or lower the signal
Procedure, shortened: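 Multiplexed HepG2 reporter assay, 24 h dosing. mRNA induction detected by RT-PCR plus capillary electrophoresis. Activity fitted in both directions against DMSO.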

[6] = ATG_AP_2_CIS: Attagene CIS-FACTORIAL HepG2 Assay for human Activator Protein 2 (AP-2) (AID 2282932); conditions: HepG2 AP-2 cis-reporter, Attagene transcription factor profiling; actives raise or lower the signal
Procedure, shortened: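 HepG2 cells were transiently transfected with multiple cis-promoter reporter transcription units and dosed for 24 h. Reporter mRNA was measured by RT-PCR with capillary electrophoresis fluorescence; bidirectional fits relative to DMSO baseline.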

[7] = ATG_BRE_CIS: Attagene CIS-FACTORIAL HepG2 Assay for human Bone Morphogenetic Protein (BMP) Response Element (BRE) (AID 2282933); conditions: HepG2 BMP response element reporter, Attagene transcription factor profiling; actives raise or lower the signal
Procedure, shortened: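 Multiplexed cis-reporter assay, HepG2, 24 h exposure. mRNA from reporter units quantified via RT-PCR/CE; DMSO baseline; bidirectional curve fit.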

[8] = biological target: Retinoic acid receptor alpha (Homo sapiens) (UniProt P10276); assay: ATG_DR5_RAR_CIS: Attagene CIS-FACTORIAL HepG2 Assay for human Retinoic Acid Receptor Alpha (RARE), DR5 submotif (AID 2282934); conditions: HepG2 Attagene cis-factorial RARE DR5 reporter, mRNA; actives raise or lower the signal;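 on AC50: reporter responds to endogenous RAR alpha beta and gamma in HepG2 not RARA alone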
Procedure, shortened: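 Transfected HepG2 reporter cells are exposed to chemicals for 24 h. Then RNA is extracted and the DR5 element reporter transcript is measured by RT-PCR and capillary electrophoresis, with bidirectional curve fitting relative to DMSO.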

[9] = biological target: Transcription factor E2F1 (Homo sapiens) (UniProt Q01094); assay: ATG_E2F_CIS: Attagene CIS-FACTORIAL HepG2 Assay for human E2F Transcription Factor 1 (AID 2282935); conditions: HepG2 Attagene cis-reporter, E2F reporter RNA transcripts; actives raise or lower the signal
Procedure, shortened: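 HepG2 cells transiently transfected with multiplexed cis-element reporter units, dosed for 24 h. Reporter mRNA measured by RT-PCR, 6-FAM primer-extension labeling, HpaI digestion and capillary electrophoresis; bidirectional fit versus DMSO baseline.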

[10] = ATG_CMV_CIS: Attagene CIS-FACTORIAL HepG2 Assay for human CMV (Internal Marker) (AID 2282928); conditions: HepG2 CMV promoter reporter, transcription factor profiling; actives raise or lower the signal;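 further: endpoint acts as a background internal control marker rather than a target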
Procedure, shortened: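 After transient transfection of HepG2 with reporter transcription units driven by cis-regulatory promoters, cells receive test chemical for 24 h. Labeled reporter amplicons, digested with HpaI, are sized and quantified by capillary electrophoresis against DMSO.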

Measured: AC50

Chain of Transcription factor E2F1 (Homo sapiens) (Q01094 whole entry, looked up): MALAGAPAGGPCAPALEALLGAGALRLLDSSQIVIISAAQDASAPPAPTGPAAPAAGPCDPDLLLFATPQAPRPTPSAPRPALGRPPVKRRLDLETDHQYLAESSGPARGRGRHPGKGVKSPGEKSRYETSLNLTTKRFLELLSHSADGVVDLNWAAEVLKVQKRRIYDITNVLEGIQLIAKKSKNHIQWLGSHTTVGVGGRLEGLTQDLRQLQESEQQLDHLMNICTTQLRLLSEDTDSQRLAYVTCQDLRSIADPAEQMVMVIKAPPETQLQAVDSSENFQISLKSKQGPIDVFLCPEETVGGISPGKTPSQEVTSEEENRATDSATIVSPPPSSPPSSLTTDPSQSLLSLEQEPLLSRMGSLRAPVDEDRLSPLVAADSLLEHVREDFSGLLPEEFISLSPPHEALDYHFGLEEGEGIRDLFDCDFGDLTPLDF
Chain of Retinoic acid receptor alpha (Homo sapiens) (P10276 whole entry, looked up): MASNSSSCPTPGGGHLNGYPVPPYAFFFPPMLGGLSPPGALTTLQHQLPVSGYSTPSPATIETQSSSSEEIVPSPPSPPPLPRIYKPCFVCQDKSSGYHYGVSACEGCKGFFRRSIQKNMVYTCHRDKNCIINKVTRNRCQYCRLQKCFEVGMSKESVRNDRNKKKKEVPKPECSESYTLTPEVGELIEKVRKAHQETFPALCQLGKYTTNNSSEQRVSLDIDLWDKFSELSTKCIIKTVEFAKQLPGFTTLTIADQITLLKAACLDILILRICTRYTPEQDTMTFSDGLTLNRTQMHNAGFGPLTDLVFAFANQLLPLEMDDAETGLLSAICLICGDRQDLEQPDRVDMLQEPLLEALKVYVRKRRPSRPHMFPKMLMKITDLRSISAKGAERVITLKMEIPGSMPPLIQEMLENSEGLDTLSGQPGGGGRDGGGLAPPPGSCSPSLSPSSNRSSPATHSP
Chain of CCAAT/enhancer-binding protein beta (Homo sapiens) (P17676 whole entry, looked up, the tested form may be a part): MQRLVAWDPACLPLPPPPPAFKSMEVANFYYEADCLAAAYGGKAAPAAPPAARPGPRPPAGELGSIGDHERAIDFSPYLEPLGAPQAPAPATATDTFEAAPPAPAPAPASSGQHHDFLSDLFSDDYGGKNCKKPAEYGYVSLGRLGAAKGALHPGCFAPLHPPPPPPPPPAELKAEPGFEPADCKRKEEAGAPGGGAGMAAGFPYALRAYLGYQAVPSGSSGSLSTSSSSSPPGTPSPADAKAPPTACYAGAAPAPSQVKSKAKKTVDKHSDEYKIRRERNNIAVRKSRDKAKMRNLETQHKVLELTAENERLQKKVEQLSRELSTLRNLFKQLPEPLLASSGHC
Chain of Aryl hydrocarbon receptor (Homo sapiens) (P35869 whole entry, looked up): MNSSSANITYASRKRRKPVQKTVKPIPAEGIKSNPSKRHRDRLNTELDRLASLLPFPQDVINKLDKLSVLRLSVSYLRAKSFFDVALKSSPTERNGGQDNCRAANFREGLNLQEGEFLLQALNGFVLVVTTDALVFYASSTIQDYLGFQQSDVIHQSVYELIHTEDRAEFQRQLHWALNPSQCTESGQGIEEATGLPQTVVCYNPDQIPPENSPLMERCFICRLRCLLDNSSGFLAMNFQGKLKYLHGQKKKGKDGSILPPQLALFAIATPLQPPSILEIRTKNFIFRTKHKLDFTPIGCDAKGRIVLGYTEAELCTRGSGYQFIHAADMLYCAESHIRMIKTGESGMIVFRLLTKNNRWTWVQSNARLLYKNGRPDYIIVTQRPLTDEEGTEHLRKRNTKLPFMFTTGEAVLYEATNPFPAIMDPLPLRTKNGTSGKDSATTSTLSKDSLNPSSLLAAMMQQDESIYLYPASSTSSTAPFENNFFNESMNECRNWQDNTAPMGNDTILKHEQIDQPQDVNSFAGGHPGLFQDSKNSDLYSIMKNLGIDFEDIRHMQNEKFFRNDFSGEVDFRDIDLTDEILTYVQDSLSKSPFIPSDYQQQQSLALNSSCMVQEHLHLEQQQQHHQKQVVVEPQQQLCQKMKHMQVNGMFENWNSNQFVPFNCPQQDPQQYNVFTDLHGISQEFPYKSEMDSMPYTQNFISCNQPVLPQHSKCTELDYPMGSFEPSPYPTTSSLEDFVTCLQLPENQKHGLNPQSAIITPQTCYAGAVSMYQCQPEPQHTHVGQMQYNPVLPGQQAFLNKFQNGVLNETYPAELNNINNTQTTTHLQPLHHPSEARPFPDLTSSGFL

CCCCCC(C)O (stereo unspecified)
not listed: [10]
inactive: all other assays above

NC(=O)c1ccccc1O
not listed: [10]
inactive: all other assays above

Cc1ccc2oc(=O)ccc2c1
not listed: [3] | [7]
inactive: all other assays above

C=C1C2CCC(C2)C1(C)C (stereo unspecified)
not listed: [9] | [10]
inactive: all other assays above

C=COCCCC
not listed: [3] | [6] | [9]
inactive: all other assays above

CC(C)CCCCCOC(=O)CCS
not listed: [7] | [10]
inactive: all other assays above

CC(C)(c1cc(Br)c(OCCO)c(Br)c1)c1cc(Br)c(OCCO)c(Br)c1
inactive: [4] | [7]
active: [1] 38.7 µM | [2] 45.3 µM | [3] 15.6 µM | [6] 10.5 µM | [8] 0.22 µM

CCC(Cc1ccccc1)(C(=O)c1ccc(N2CCOCC2)cc1)N(C)C (stereo unspecified)
active: [5] 72.1 µM | [8] 73.1 µM
not listed: [10]
inactive: all other assays above

COc1ccc2nc(N)sc2c1
active: [4] 3.17 µM
not listed: [3] | [7]
inactive: all other assays above

NCCCN1CCN(CCCN)CC1
not listed: [10]
inactive: all other assays above

CC(=O)c1ccc2c(c1)CCCC2
not listed: [5] | [10]
inactive: all other assays above

CC(C)(C)c1ccc(N)cc1
not listed: [10]
inactive: all other assays above

CC=CCO
not listed: [3] | [7] | [9]
inactive: all other assays above
